Source: PubChem BioAssay (NCI)
Compounds without any hit were thinned out: in the full panel of roughly 79,000, 15% have a hit. The source made the active and inactive calls. Cut-off read from the data, not from the text of the source: active = growth inhibition above about 70%; inactive = the rest.

Assay: NCI Yeast Anticancer Drug Screen. Data for the bub3 strain (AID 167)
Details: S. cerevisiae bub3 mutant strain, at 50.0 µM, active compounds read high
Summary of the method: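 Steps: expose the mutant yeast strain to compound; grow alongside vehicle-treated cultures; measure growth; express inhibition against the vehicle cultures.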

Structure (SMILES) | growth inhibition
CC(C)c1ccc2c(c1)CC[C@@H]1[C@](C)(CO)CCC[C@]21C | 89.1% (active)
O=c1c2ccccc2ncn1Cc1ccccc1[N+](=O)[O-] | 26.2% (inactive)
O=C(NO)C(=O)Nc1cc(Cl)ccc1Cl | 85.9% (active)
CCCCCCCCCCCCOC(=O)C[n+]1cccc(C(=O)Nc2ccccc2)c1 | 98.8% (active)
O=C1C=CC(=O)c2ccc(=O)ccc21 | -1.35% (inactive)
Cn1c(=O)nc2n(-c3ccc(Cl)cc3)c3cc(Cl)ccc3nc-2c1=O | -6.9% (inactive)
Clc1ccc(CN2COc3c(ccc4ccccc34)C2)cc1 | 89.9% (active)
C1CCN(c2nc(N3CCOCC3)c3[nH]c(N4CCCCC4)nc3n2)CC1 | 49.6% (inactive)
O=C1c2ccccc2-c2cc([N+](=O)[O-])c([N+](=O)[O-])cc21 | 98.7% (active)
CCC[CH2][Sn]([CH2]CCC)([O]C(=O)Cc1ccc(F)cc1)[O]C(=O)Cc1ccc(F)cc1 | 76% (active)
ClCc1ccc2oc3ccccc3c2c1 | -23.6% (inactive)
O=C1Oc2ccccc2C(=O)/C1=C/N1C(=O)/C(=C/c2ccc([N+](=O)[O-])cc2)SC1=S | 85% (active)
COC1=CC(=O)c2ncc(Cl)cc2C1=O | 83.5% (active)
CN(C)c1ccc(C(c2ccc(N(C)C)cc2)c2ccc3c(c2)OCO3)cc1 | 90% (active)
CC(C)(C)OC(=O)CSC#N | 69.2% (inactive)
CN=c1ss/c(=N\C(=S)N(C)C)n1-c1ccccc1 | 42.5% (inactive)
CCCCCCCCCCCCCCCBr | 80.7% (active)
O=c1c2ccccc2[nH]c2c1[nH]c1ccccc12 | -20.6% (inactive)
COc1cc(/C=C/c2cc[n+](C)cc2)ccc1O | 0.85% (inactive)
COc1cc(C2c3cc4c(cc3C(OC3CCCCO3)C3COC(=O)C23)OCO4)cc(OC)c1OC (centres undefined) | 54.4% (inactive)

Structure (SMILES) | growth inhibition
O=S(=O)(N/N=C/c1ccc(Cl)cc1Cl)c1ccccc1 | -16.6% (inactive)
Cc1ccc(C(=O)/C(Cl)=N/O)cc1 | 98.8% (active)
Cc1ccnc(NS(=O)(=O)c2ccc(N=Cc3c4ccccc4nc4cc(Cl)ccc34)cc2)n1 | 58.1% (inactive)
COc1cc(CCN=Cc2cc(Cl)cc(Cl)c2O)c([N+](=O)[O-])cc1OC | 77.7% (active)
COc1ccc(C(C)c2cc3c(cc2OC/C(C)=N/NC(N)=O)OCO3)cc1 (centres undefined) | 88.1% (active)
C/C(CCC1CCc2ccccc2C1)=N\NC(N)=O (centres undefined) | 11.4% (inactive)
Cc1nc(C(N)=S)sc1C(=O)CC(=O)C(=O)Nc1nc2ccccc2[nH]1 | 1.75% (inactive)
Clc1ccc([O][In]([O]c2ccc(Cl)cn2)[O]c2ccc(Cl)cn2)nc1 | 48.2% (inactive)
Cc1ccc(S(=O)(=O)C(=S)Sc2ccccc2)cc1 | 36.5% (inactive)
Fc1ccc2[nH]ccc2c1 | 62.3% (inactive)
C(=C/c1ccccc1)/C=N/Nc1ccccc1 | 36.5% (inactive)
O=S1(=O)CC2C1C1(Cl)OC2(Cl)c2ccccc21 (centres undefined) | 21.4% (inactive)
CCCNC(=O)C(=O)NNc1ccccc1 | 70.7% (active)
C/C(=N/O)c1cccc(C(F)(F)F)c1 | 34.6% (inactive)
COC1=CC(=O)c2c(O)c3c(c(O)c2C1=O)OC1(Oc2c(cc4cc(C)oc(=O)c4c2O)CC1O)C3O (centres undefined) | 91% (active)
CC(C)C1/C(=N/O)CC(c2ccccc2)N(N=O)C1c1ccccc1 (centres undefined) | 88% (active)
Cc1c(N)nc(C2CC(=O)N2CC(N)C(N)=O)nc1C(=O)NC(C(=O)NC(C)C(O)C(C)C(=O)NC(C(=O)NCCc1nc(-c2nc(C(=O)NCCCNC3CCCC3)cs2)cs1)C(C)O)C(OC1OC(CO)C(O)C(O)C1OC1OC(CO)C(O)C(OC(N)=O)C1O)c1cnc[nH]1 (centres undefined) | 93.5% (active)
CCOC(=O)C1(Br)CCN(S(=O)(=O)c2ccc(C)cc2)c2ccccc2C1=O (centres undefined) | 97.5% (active)
O=C(C[n+]1ccccc1)c1ccc2ccc3ccc(Cl)cc3c2c1 | 2.15% (inactive)
